Where “and” joins values, the source holds several entries; their conditions need not be identical. Identical values can stand only once. Compounds without any hit were thinned out: in the full panel of roughly 83,000, 20% have a hit.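 Values shown are percent growth following 48 h exposure of cells in 96-well plates to a single concentration of compound; below 10 was considered active.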 Calls of active or inactive are those of the source.

For the test, the system named is CCRF-CEM leukemia. The experiment in a line: NCI-60 one-dose screen, 48 h (100 = growth as untreated, 0 = no growth, -100 = all killed). The following applies: 10 µM unless noted. Here is the method:
Growth inhibition of the CCRF-CEM human tumor cell line is measured as a screen for anti-cancer activity. Cells are grown in 96 well plates and exposed to the test compound for 48 hours. Compounds are tested at a single concentration, which is 10^-5 M for most compounds. The reported endpoint is percent growth (GI% or GIPRCNT), where numbers from 0 - 100% represent growth inhibition, and numbers from -100% - 0 represent cell death. For example, a value of 40 represents 60% growth inhibition. A value of 0 means no net growth occurred over the course of the experiment. A value of -40 indicates 40% of cells at the beginning of the experiment died by the end of the experiment. A value of -100 means all cells are dead at the end of the experiment.
NCI-60 Human Tumor Cell Lines Screen was performed using the standard one-dose NCI protocol, which is described in more detail at https://dtp.cancer.gov/discovery_development/nci-60/default.htm.
Compounds with GIPRCNT values below 10 were considered active. Activity score was based on GIPRCNT using the following formula: […]
Score is 0 for GIPRCNT values of 100 or above, 50 for GIPRCNT values of 0, and 100 for GIPRCNT values of -100.
Turning to `NC1=CC(=O)c2cccnc2C1=O`, the growth is -24.3% (active).

As to `C#CCn1cnc2cnc(Nc3cccc(NC(=O)CCl)c3)nc21`, the growth was 1.51% [6.25 µM] (active).

For `O=C1/C(=C/c2cn(-c3ccccc3)nc2-c2ccccc2)SC(=S)N1c1ccccc1`, the growth is 101% (inactive).

As to `CC(=O)Nc1c(I)c(NC(C)=O)c(I)c(C(=O)O)c1I`, the growth is 95.9% (inactive) and 105% (inactive).

With `CC1=C2[C@@H](CC1)[C@]1(C)O[C@@](C(C)C)(C[C@H]1OC(=O)CO)[C@H]2OC(=O)C1CC1c1ccccc1` (stereo not given in full), the growth was 96.1% (inactive).

`O=C(Cn1cc(CN2CCN(c3ccnc4cc(Cl)ccc34)CC2)nn1)Nc1cccc([N+](=O)[O-])c1`: the growth is 33.8% (inactive).

Take `CCCCCCCCCCCCCCCCCCn1cc(COc2ccc(C=O)cc2)nn1`: the growth is 103% (inactive).

As for `[2H]C([2H])([2H])Oc1cc(F)ccc1/C=C/C(=O)/C=C(/C=C/c1ccc(F)cc1OC([2H])([2H])[2H])OB(F)F`, the growth was 2.38% (active).

Regarding `COc1ccc(/C=N/C2=C(C#N)C(c3ccccc3)c3c(ccc4ccccc34)O2)cc1` (stereo not given), the growth is 15.2% (inactive).

As for `Cc1cc2nc(C(Cl)Cl)nc(-c3ccc(Cl)cc3)n2n1`, the growth was 29.2% (inactive).

Turning to `Cc1nc2cccc(NCCCCC(=O)NO)c2c(=O)n1-c1ccccc1`, the growth was 25.3% (inactive).

Consider `COc1ccc(-c2csc(NC(=O)CN3CCN(CCO)CC3)n2)cc1NS(=O)(=O)c1cccc2c(N(C)C)cccc12`, for which the growth is 54.8% (inactive).

For `CCCO/N=C/c1ccccn1`, the growth was 80.9% (inactive) and 105% (inactive).

With `OCCN1CCN(CC/C=C2\c3ccccc3Sc3ccc(Cl)cc32)CC1`, the growth was -17.7% (active) and 23.8% (inactive).

For the compound `CCCCSc1ccc2nc(-c3ccc(OCCCN=C(N)N)cc3)cn2c1`, the growth is 53.4% (inactive).

For `Nc1nc(Cl)nc2c1ncn2C1OC(CO)C(O)C1O` (stereo not given), the growth is 0.283% (active) and -17% (active).

For `CC(Sc1ccccc1)C(=O)O` (stereo not given), the growth is 93.9% (inactive).

Regarding `O=C(NNc1ccccc1)c1ccccc1`, the growth is 56.8% (inactive) and 49.8% (inactive).

For `Fc1ccc(NC(c2ccc(F)cc2)C2CCN(CCCCc3ccccc3)CC2)cc1` (stereo not given), the growth is 8.3% (active).

In the case of `C=CCOc1ccc(/C=C2\SC(=S)N(CCc3ccc(O)cc3)C2=O)cc1`, the growth is 5.72% (active).

As for `C#Cc1cc(C(=O)Nc2ccc(CN3CCN(C)CC3)c(C(F)(F)F)c2)ccc1C`, the growth was 74.8% (inactive).

Regarding `COc1cc(/C=C(/c2ccccc2)[N+](=O)[O-])c(OC)c2c1OCO2`, the growth is -6.26% (active).

As for `c1ccc(Cc2cccc[n+]2C(c2ccccc2)c2ccccc2)cc1`, the growth was 48.6% (inactive).

For `Cc1nonc1-c1ccc2c(c1)OCO2`, the growth was 86.9% (inactive) and 94.1% (inactive).

For `C#CCOCC1CN(C)C(=O)O1` (stereo not given), the growth is 98.9% (inactive).

For `O=C(Nc1ccc(Cl)c(Cl)c1)Nc1ccc(Cl)c(Cl)c1`, the growth was -14% (active) and 21.4% (inactive).

In the case of `CCN(C(=O)N1CCN(c2cc3c(cc2F)c(=O)c(C(=O)O)cn3C2CC2)CC1)c1nc(-c2ccccc2)cs1`, the growth was 18.1% (inactive).

Take `COc1ccc(/C=C(\C#N)c2cc3ccccc3[nH]2)cc1`: the growth was 13.5% (inactive).

On to `CCOC(=O)C1=C(C)NC(=O)NC1c1c(Cl)n(-c2ccccc2)c2ccccc12` (stereo not given), for which the growth is 3.16% (active).

Turning to `C/C=C(\C)C(=O)N[C@H]1CC[C@]2(C)C3CC[C@@]4(C)C(CC[C@@H]4C(C)N(C)C)C3CCC2[C@H]1OC(C)=O` (stereo not given in full), the growth is 1.62% (active).

With `C=C1C(=O)O[C@@H]2[C@H]3[C@H](COC(C)=O)[C@@H](OC(C)=O)C[C@H]3C(=C)[C@@H](O)C[C@@H]12`, the growth is 61.8% (inactive).

Consider `Cc1ccc(C(=O)c2ccc(CC(=O)N=Nc3c(O)[nH]c4ccc(OC(F)(F)F)cc34)n2C)cc1`, for which the growth was 99.1% (inactive).

`COc1cc(C=O)ccc1Oc1ccc([N+](=O)[O-])cc1[N+](=O)[O-]`: the growth is 82.9% (inactive).

With `Nc1nc2ccccc2c2c(=O)c3ccc(Cl)cc3sc12`, the growth is 94.5% (inactive).

With `N#C/C(=C\c1ccccc1Cl)c1cc2ccccc2[nH]1`, the growth is -4.12% (active).

Consider `CCOC(=O)c1c(-c2ccc(OC)cc2)c(C#N)c2c(C#N)c(N)nn2c1N`, for which the growth was 5.96% (active).

Take `CC1(Cc2ccccc2)CC2=C(C(=O)O1)C(c1ccccc1)NC(=O)N2` (stereo not given): the growth is 91.1% (inactive).

Turning to `Cc1nc2sc(C(=O)Nc3cccc4ccccc34)c(N)c2cc1C(=O)/C=C/c1ccccc1`, the growth is 5.51% (active).

Consider `COc1ccc(/C=N\Nc2nc(SCC(C)C)nc(-c3ccc(OC)cc3)c2C#N)cc1`, for which the growth was 38.6% (inactive).

As for `NNCCc1ccccc1`, the growth is 90.9% (inactive) and 106% (inactive).

(Values after PubChem BioAssay (NCI).)
